Eleven molecules from PubChem BioAssay can be followed below.

“And” between values parts separate entries of the source, which are not always exact repeats. Equal values may be shown once.

In this test the test system is Sam68 (KHDRBS1). The experiment in a line: compounds binding KHDRBS1 protein – biochemical, small-molecule microarray, 635 nm fluorescence, primary screen (AID 1125).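 Note: score merges 667 nm channel intensity with signal to noise over triplicate slides.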 The conditions noted are these: higher = more signal.
Molecule `COc1ccc(COC(=O)NN=C2C[C@@H](O)[C@@H](O)[C@@H]3[C@@H]4C(=O)N(C(C)(C)C)C(=O)[C@@H]4CC[C@H]23)cc1` came in with a composite z-score of 1.22.

Consider `COC(=O)C1=C2N(Cc3ccccc3)C(C)=C(C(=O)OC)[C@@H](c3ccccc3)N2C(=O)[C@](O)(C(=O)OC)C1`, for which the composite z-score was 0.776 and 0.133.

Consider `C[N+](C)(C)CCCCNC(=O)[C@@H]1C[C@@H]2C(=O)N[C@@H](CCCC[N+](C)(C)C)C(=O)N2[C@@H]1c1cccc(OCCO)c1`, for which the composite z-score is 1.31 and 0.767.

In the case of `C[C@@H]1CC[C@H]2C(=O)N3[C@@H](CC[C@@H](C)[C@@H]3c3ccc(-c4ccco4)cc3)C(=O)N2[C@H]1c1ccc(-c2ccco2)cc1`, the composite z-score is 1.3 and 1.1.

Turning to `C=CCN(Cc1ccccc1)C(=O)C1N(c2ccc(CCO)cc2)C(=O)C2C(C(=O)O)C3C=CC21O3` (stereo unspecified), the composite z-score was -1.15 and -1.08.

On to `CC(C)N1CC=CC23O[C@@H]4C=CCCOC(=O)C4[C@H]2C(=O)N(C(C)CO)[C@@H]3C1=O` (stereo partly specified), for which the composite z-score is 0.967 and -0.516.

`CC(C)C(=O)N[C@@H]1CCCN1C(=O)C=Cc1ccccc1` came in with a composite z-score of 0.806.

`CO[C@@H]1COC(=O)[C@H](Cc2ccccc2)NC(=O)CC=C[C@@H](C)[C@H](OC)COC(=O)[C@@H](C)NC(=O)CC=C[C@H]1C`: the composite z-score is 1.09 and 0.672.

As to `COC(=O)[C@@]1(Cc2ccc(OC)cc2)[C@H]2c3cc(C(=O)N(C)C)n(Cc4ccc(O)c(OC)c4)c3C[C@H]2CN1C(=O)c1ccccc1`, the composite z-score was 0.725 and 1.22.

With `C=CCN(CCCCC)C(=O)C1N(CCCCCCO)C(=O)C2C(C(=O)O)C3C=CC21O3` (stereo unspecified), the composite z-score was -0.408 and -1.45.

As for `O=c1n(-c2ccccc2)c(=O)n2n1CC[C@@H]1C(=NOC[C@@H](O)COCc3ccco3)[C@H]3O[C@H]3[C@@H](O)[C@@H]12`, the composite z-score is 0.623 and -0.34.
